CF NFkB inh: blocks PAF-induced NF-kB reporter in cystic fibrosis cells | 360,000 tested, 0.86% active | inhibition, % at 5 µM | KKLEB NF-kB-GFP reporter, GFP fluorescence overnight;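 active means at least 50% inhibition at 5 µM, scaled per plate between neutral and stimulator controls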;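 further: PAF is a Pseudomonas aeruginosa culture filtrate used as stimulus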
LMP1 NFkB inh: reduces LMP1-driven NF-kappaB luciferase signal; LMP1-induced NF-kappaB luciferase reporter cells, luminescence; inhibition, % at 12.5 µM; 350,000 tested, 0.69% active; AID 504558; in the data active means inhibition above about 41%
Peg3 prom inh: inhibitors of Peg3 promoter; HeLa PEG-Prom luciferase reporter, luminescence, overnight; inhibition, % at 20 µM; 360,000 tested, 1.7% active; AID 588405;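 active means inhibition of at least 50% at 20 µM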
TRPM1 prom inh: MITF TRPM1 promoter inhibition in SK-MEL-5 cells; SK-MEL-5 TRPM1 promoter luciferase, 24 h; 330,000 tested, 0.83% active; inhibition, % at 12.5 µM;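 active means mean inhibition across replicates of 60% or more, whatever share of single replicates reaches that level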
Shn3 3UTR inh: reduces Shn3 3'UTR luciferase signal in osteoblasts; Clone20 osteoblast Shn3 3'UTR firefly luciferase, 24 h; inhibition, % at 12.5 µM; 360,000 tested, 0.52% active;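 active means mean inhibition of at least 75% with every replicate also reaching 75%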
KKLEB cytotox: counter-screen for CF NF-kB inhibitors: cytotoxicity. 360,000 tested, 0.36% active. KKLEB CF airway cells viability, ATPlite luminescence, overnight; active compounds read low; cells stimulated with P. aeruginosa culture filtrate. activity change (cytotoxicity), % at 5 µM;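 active means corrected activity change at or below -50% at 5 µM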
Numbers stand for hits; . = inactive; / = not tested or not shown; ! = not active in a repeat. Most compounds without a hit are left out; they make up all but 2.9% or so of the library.

SMILES | CF NFkB inh | LMP1 NFkB inh | Peg3 prom inh | TRPM1 prom inh | Shn3 3UTR inh | KKLEB cytotox
CCCOc1cccc(-c2cc(C(=O)N/N=C/c3ccccn3)c3ccccc3n2)c1 | . | . | . | 90.3 | . | .
COc1ccccc1-c1ccccc1C1=CC(=O)CC(C)(C)C1=O | . | 61 | . | / | . | .
COc1ccc(CNC(=O)C[C@H]2C[C@H](C(=O)N3CCOCC3)[C@@]3(CCC4CCCC4)c4[nH]c5cc(CCC(=O)N(C)C)ccc5c4CCN3C2=O)cc1OC | . | . | . | . | . | .
CN(C)c1ncc(S(=O)(=O)c2ccc(Cl)cc2)c(-c2ccccc2)n1 | . | . | . | . | . | .
C=CC[C@]12C=C(OC)C(=O)C(OC)=C1O[C@@H](c1ccc3c(c1)OCO3)[C@H]2C | . | . | . | . | . | .
COCc1c(C(=O)Nc2ccc3nc(N4CCOCC4)sc3c2)oc2ccccc12 | . | . | 50.8 | . | . | .
COc1cc(C(=O)N2CCCC(c3cc(C(=O)NCc4ccccc4)no3)C2)cc(OC)c1C (centres undefined) | . | / | . | / | . | .
O=C(CN1CCCC1)N/N=C/c1c(O)ccc2ccccc12 | . | . | . | . | 91.0 | .
O=C(NCc1cccnc1)/C(=C\c1ccc(-c2ccc(Cl)c(Cl)c2)o1)S(=O)(=O)c1ccccc1 | 99 | 87 | 102 | 90 | 98 | -98
O=C(CN1c2ccccc2Sc2ccccc21)NNC(=S)Nc1ccc(Cl)cc1Cl | . | . | 50 | . | . | .
CC(C)C[C@H]1CNC(=O)C(=O)N1CC1CCN(CC2CCC(C(C)(C)C)CC2)CC1 (some centres undefined) | . | . | . | . | . | .
O=C1NC(=S)N/C1=C/c1cccc([N+](=O)[O-])c1 | . | . | . | . | . | .
CCN1CCN(c2cc(C)c3cc(NC(=S)N4CCN(c5ccc(F)cc5)CC4)ccc3n2)CC1 | . | . | 88 | 85 | . | .
O=C(NCc1cccc(Cl)c1)c1cccc(S(=O)(=O)N2CCCC2)c1 | . | . | . | . | . | .
COc1cc(CN2CCC(C(=O)NC(c3ccc(-c4ccccc4)cc3)c3cnccn3)CC2)cc(OC)c1 (centres undefined) | . | / | . | / | . | .
Fc1ccc(-[n+]2nc(Nc3ccccc3)sc2-c2c3ccccc3cc3ccccc23)cc1 | . | . | 53 | . | . | .
Cn1c(NCC(O)c2ccccc2)nc2c1c(=O)n(Cc1ccc(Cl)c(Cl)c1)c(=O)n2C (centres undefined) | . | . | 53.4 | . | / | .
COC(=O)c1cc([N+](=O)[O-])c(-n2cncn2)c([N+](=O)[O-])c1 | . | . | 94 | . | . | .
CCOc1cccc(C(=O)Nc2cccc(-c3nnc(-c4ccc(C)cc4)o3)c2)c1 | 56.8 | . | . | 82.5 | . | -67.9
Cc1cccc(C(=O)N(Cc2ccco2)c2c(N)n(Cc3ccccc3)c(=O)[nH]c2=O)c1 | . | 68 | . | . | . | .
CC(C)(CC(=O)c1ccccc1)CC(=O)c1ccccc1 | . | . | . | . | . | .
O=C1c2ccccc2C(=O)N1OS(=O)(=O)c1ccc(F)cc1 | . | . | 61 | . | . | .
COc1ccc(N(Cc2cc3ccccc3[nH]c2=O)S(=O)(=O)c2ccc(OC)cc2)cc1 | . | . | . | . | . | .
COc1ccc2cc(-c3ccccc3)ncc2c1 | . | . | . | . | . | .
COc1ccc(-c2cc3nc(CCl)[nH]c(=O)c3s2)cc1 | . | 49 | . | . | . | .
SMILES | CF NFkB inh | LMP1 NFkB inh | Peg3 prom inh | TRPM1 prom inh | Shn3 3UTR inh | KKLEB cytotox
CC(C)CNC(=O)c1c(N)n(/N=C/c2ccccn2)c2nc3ccccc3nc12 | . | . | 53.6 | . | . | .
O=C1C(Cl)=C(N2CCC(C(=O)O)CC2)C(=O)c2ccccc21 | . | . | . | . | . | .
CCOC(CCNC(=O)c1cc2c(=O)[nH]c3ccccc3c2s1)OCC | . | . | . | . | . | .
CCCc1sc(N/N=C/c2ccccn2)nc1-c1ccc(F)cc1 | . | 63 | . | 63 | . | -51
COc1ccccc1NC(=O)Nc1nc(C(C)(C)C)cs1 | . | . | . | . | . | .
CCOc1ccc(CN(C)C(=O)[C@H](Cc2ccccc2)NC(=O)OCc2ccccc2)cc1OC | . | . | . | . | . | .
CCCCNC(=O)C1(C)CCN1Cc1cc(C)ccc1C (centres undefined) | . | / | . | / | . | .
CC(C)N1CCCC(C)(C(=O)Nc2nc3ccccc3[nH]2)C1 (centres undefined) | . | / | . | / | . | .
NC(CCc1ccccc1)c1csc(NC(=O)Nc2cccc(Cl)c2)n1 (centres undefined) | . | / | 89 | / | . | .
N=C1S/C(=C\c2cn[nH]c2-c2ccc(F)cc2)C(=O)N1c1ccccc1F | 50 | . | . | . | . | .
COc1cccc(NC(=O)N(C)C[C@H]2OCc3cnnn3CCCC(=O)N([C@H](C)CO)C[C@@H]2C)c1 | . | . | . | / | . | .
COc1cc(CN2C[C@@H](CO)O[C@@H](n3cnc4c(NCCN(C)C)ncnc43)C2)cc(OC)c1OC | . | / | . | / | . | .
CCN(C1CCCCC1)S(=O)(=O)CCNC(=O)c1ccc(OC)cc1 | . | . | . | / | . | .
N#Cc1c(NC(=O)CSc2ncn[nH]2)sc2c1CCCC2 | . | . | . | 73 | . | .
CCN1CCN(Cc2ccc(NC(=O)c3ccc(C)c(/C=C/c4cnc(Nc5cc(N6CCNCC6)nc(C)n5)cn4)c3)cc2C(F)(F)F)CC1 | 76! | 69 | 96 | 98 | 96 | .
O=C(COC(=O)c1ccccc1)NC1CCCCCC1 | . | . | . | . | . | .
COc1ccc(N2CCCn3c2nc2c3c(=O)n(CCc3ccccc3)c(=O)n2C)cc1 | . | . | 52 | . | . | .
Cn1c(NCc2cccnc2)nc2cc(-c3cccc(C(=O)NCCO)c3)sc2c1=O | . | / | . | / | . | .
CCOC(CNCc1cc(C)c2[nH]c3ccccc3c2c1C)OCC | . | . | 74 | . | . | .
CN(C)CCCN(C(=O)c1ccc(Cl)s1)c1nc2cc3c(cc2s1)OCO3 | . | . | . | 82.8 | . | .
CCN1C(=O)CCN(C2CCCC2)c2nc(Nc3ccc(C(=O)NC4CCN(C)CC4)cc3OC)ncc21 | . | . | 66 | 76 | . | .
CS(=O)(=O)Nc1ccccc1C(=O)NCC1(N2CCCCC2)CCCCC1 | . | 46.7 | . | . | . | .
OCCNCc1cc(Br)ccc1OCc1ccc(Cl)cc1 | . | . | . | . | . | .
CC1CCN(CCCNC(=O)c2cc3c(s2)-c2ccccc2OC3)CC1 | . | . | 61.9 | . | . | .
O=C(NC(c1ccc(Cl)cc1)c1c(O)ccc2ccccc12)c1ccccc1 (centres undefined) | 64 | . | 58 | . | . | -62
